According to PubChem BioAssay AID1159580 (chemical genetic matrix, 2015):
Values joined by “and” are separate entries in the source; they are usually repeats but may differ in a detail not shown here. Identical values can stand only once. The whole screen tested about 5,500 compounds, of which about 2,000 (36%) were called active. About 18% were inconclusive and are not listed. No stated cut-off is given here; in the data, active means normalized growth mostly below about 0.91 (no sharp cut-off); inconclusive means no clear call, values can overlap the other calls; inactive means mostly above about 0.92. The list shows a part of the results.

Experiment: chemical genetic growth profiling, strain panel (AID 1159580);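 further: tested at 20 µM; growth read once vehicle control cultures reached saturation at 30 °C; 1 = growth at the plate median or of vehicle wells; lower values mean less growth of the strain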
Conditions: S. cerevisiae deletion strains, growth OD

Measured: normalized growth

CN1C(=O)CCS(=O)(=O)C1c1ccc(Cl)cc1 (stereo unspecified)
inactive: locus YAL013W, strain DEP1, active compounds read low 1.01 | locus YAL021C, strain ccr4, active compounds read low 0.981 | locus YAL026C, strain drs2, active compounds read low 0.982 | locus YAL030W, strain snc1, active compounds read low 0.992 | locus YAL040C, strain CLN3, active compounds read low 1.03 | locus YBL061C, strain skt5, active compounds read low 1 | locus YBR009C, strain hhf1, active compounds read low 0.953 | locus YBR021W, strain FUR4, active compounds read low 1.02 | locus YBR023C, strain chs3, active compounds read low 0.995 | locus YBR171W, strain sec66, active compounds read low 0.988 | locus YBR229C, strain ROT2, active compounds read low 1.01 | locus YBR231C, strain swc5, active compounds read low 0.965 | locus YBR279W, strain paf1, active compounds read low 0.99 | locus YCL011C, strain gbp2, active compounds read low 1.01 | locus YCL016C, strain dcc1, active compounds read low 1.01 | locus YCL029C, strain bik1, active compounds read low 1.02 | locus YCL061C, strain MRC1 (second series), active compounds read low 0.999 | locus YCL061C, strain MRC1, active compounds read low 0.99 | locus YCL069W, strain vba3, active compounds read low 0.949 | locus YCR088W, strain abp1, active compounds read low 0.982 | locus YDL005C, strain med2, active compounds read low 0.991 | locus YDL035C, strain GPR1, active compounds read low 1.02 | locus YDL040C, strain nat1, active compounds read low 0.973 | locus YDL074C, strain BRE1, active compounds read low 1.04 | locus YDL101C, strain DUN1, active compounds read low 1.02 | locus YDL134C, strain PPH21, active compounds read low 1.01 | locus YDL185W, strain tfp1, active compounds read low 1.03 | locus YDL192W, strain arf1, active compounds read low 1.01 | locus YDR001C, strain nth1, active compounds read low 0.976 | locus YDR069C, strain doa4, active compounds read low 0.971 | locus YDR101C, strain arx1, active compounds read low 1.01 | locus YDR137W, strain rgp1, active compounds read low 0.993 | locus YDR150W, strain NUM1, active compounds read low 1.01 and 1 | locus YDR159W, strain sac3, active compounds read low 0.883 | locus YDR162C, strain NBP2, active compounds read low 1.02 | locus YDR195W, strain ref2 0.956 | locus YDR297W, strain sur2, active compounds read low 0.983 | locus YDR318W, strain mcm21, active compounds read low 1.01 | locus YDR334W, strain swr1, active compounds read low 0.951 | locus YDR335W, strain msn5, active compounds read low 0.972 | locus YDR363W, strain ESC2, active compounds read low 1.03 | locus YDR388W, active compounds read low 1.01 | locus YDR392W, strain spt3, active compounds read low 0.939 | locus YDR502C, strain sam2, active compounds read low 1.01 | locus YEL003W, strain gim4, active compounds read low 0.982 | locus YEL037C, strain rad23, active compounds read low 0.982 | locus YEL061C, strain CIN8 (second series), active compounds read low 0.995 | locus YEL061C, strain CIN8, active compounds read low 1.01 | locus YER002W, strain NOP16, active compounds read low 1.01 | locus YER015W, strain faa2, active compounds read low 0.985 | locus YER016W, strain bim1, active compounds read low 1.03 | locus YER110C, active compounds read low 1.01 | locus YER111C, strain swi4, active compounds read low 0.996 | locus YER155C, strain BEM2 (second series), active compounds read low 1 | locus YER155C, strain BEM2, active compounds read low 1.01 | locus YER167W, strain BCK2, active compounds read low 1.01 | locus YFR010W, strain ubp6, active compounds read low 0.954 | locus YGL078C, strain dbp3, active compounds read low 0.998 | locus YGL086W, strain mad1, active compounds read low 1.01 | locus YGL167C, strain pmr1, active compounds read low 0.963 | locus YGL173C, strain kem1, active compounds read low 0.953 | locus YGL227W, strain vid30, active compounds read low 0.98 | locus YGL240W, strain doc1, active compounds read low 0.963 | locus YGL248W, strain PDE1, active compounds read low 1.01 | locus YGL253W, strain hxk2, active compounds read low 0.995 | locus YGR078C, strain PAC10, active compounds read low 1.02 | locus YGR135W, strain pre9, active compounds read low 1.01 | locus YGR229C, strain SMI1, active compounds read low 1.03 | locus YGR252W, strain gcn5, active compounds read low 1.01 | locus YHR013C, strain ard1, active compounds read low 0.982 | locus YHR027C, strain rpn1, active compounds read low 0.98 | locus YHR030C, strain SLT2, active compounds read low 1.01 and 0.973 | locus YHR079C, strain IRE1 (second series), active compounds read low 1.02 | locus YHR079C, strain IRE1, active compounds read low 0.97 | locus YHR094C, strain hxt1, active compounds read low 1.01 | locus YHR129C, strain ARP1, active compounds read low 1.01 | locus YHR142W, strain chs7, active compounds read low 0.975 | locus YHR200W, strain rpn10, active compounds read low 1.01 | locus YIL066C, strain RNR3, active compounds read low 1.02 | locus YIL073C, strain SPO22, active compounds read low 1.05 | locus YIL125W, strain kgd1, active compounds read low 1.01 | locus YIR030C, strain dcg1, active compounds read low 1.01 | locus YJL092W, strain hpr5, active compounds read low 0.997 | locus YJL095W, strain BCK1 (second series), active compounds read low 0.977 | locus YJL095W, strain BCK1, active compounds read low 1.04 and 0.994 | locus YJL115W, strain asf1, active compounds read low 0.967 | locus YJL129C, strain trk1, active compounds read low 0.994 | locus YJL134W, strain LCB3, active compounds read low 1.01 | locus YJL154C, strain vps35, active compounds read low 0.989 | locus YJL164C, strain tpk1, active compounds read low 0.997 | locus YJL166W, strain qcr8, active compounds read low 0.943 | locus YJL168C, strain set2, active compounds read low 1.01 | locus YJL187C, strain SWE1 (second series), active compounds read low 1.03 | locus YJL187C, strain SWE1, active compounds read low 0.994 | locus YJR043C, strain POL32, active compounds read low 1.02 | locus YJR066W, strain TOR1, active compounds read low 0.885
